From PubChem
The list is not random: actives were taken first. Their share in the collection is about 2.2%.
PGC1a acetyl inh: lowers PGC1a acetylation signal in U2OS cells. AlphaScreen anti-acetyl-lysine; with virally co-expressed GCN5 acetyltransferase. inhibition, % at 15.6 µM. 350,000 tested, 0.17% active;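 active means every replicate shows inhibition of at least 40%; inconclusive means mean inhibition at least 40% but some replicate below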
DENV2 CPE: inhibitors of DENV2 cytopathic effect; DENV2-infected cells, cytopathic effect rescue, plate reader; CPE inhibition, % at 9.99 µM; 350,000 tested, 1.7% active; in the data active means CPE inhibition above about 20%, passing the limit was not always enough; inconclusive means no clear call, values can overlap the other calls; tested in BHK-21 cells
PvdQ acylase: blocks Pseudomonas aeruginosa PvdQ acylase activity; purified PvdQ acylase, fluorescence plate reader; inhibition, % at 10 µM; 340,000 tested, 0.063% active; AID 488965; in the data active means inhibition above about 30%, passing the limit was not always enough; inconclusive means no clear call, values can overlap the other calls
Statin myotox sup: protects C2C12 myotubes from simvastatin toxicity; ATP luminescence, 48 h; scaled: DMSO 0, geranylgeraniol control 100; rescue of ATP level, % at 7.49 µM; 330,000 tested, 0.78% active;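 active means mean ATP rescue above about 67%, or every replicate alone reaching that limit, limit read from the data, passing the limit was not always enough; inconclusive means no clear call, values can overlap the other calls; inactive means mean under the limit and some replicate under it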;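 further: myotubes were challenged with 10 µM simvastatin during compound exposure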
miR-122 sensor: miR-122 inhibition in Huh7 cells. Huh7 miR-122 Renilla luciferase sensor, 48 h; neutral wells = 0, positive control = 100. activation (reporter increase), % at 12.5 µM. 340,000 tested, 0.3% active;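 active means mean replicate activation score at least 90 and every replicate individually at or above 90; inconclusive means only one of the two criteria met; inactive means neither criterion met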;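 further: higher luciferase means less miR-122 activity so hits act as miR-122 inhibitors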
A number is an active result; 0 = inactive; ? = inconclusive; - = not tested or not shown; ! = not active in a repeat; [ ] = dose if it differs, or a comment.

SMILES	PGC1a acetyl inh	DENV2 CPE	PvdQ acylase	Statin myotox sup	miR-122 sensor
CNC[C@@H](Cc1ccccc1)NC[C@@H](CC1CCCCC1)NCCCc1ccccc1	0	0	0	0	0
NC(=O)COC(=O)CC(NC(N)=O)c1ccc(Cl)cc1 (stereo not given)	106.6	0	0	-	0
CC(=O)N(C)C[C@H]1Oc2ncc(C#Cc3ccccc3)cc2C(=O)N([C@H](C)CO)C[C@H]1C	0	48.3	-	0	0
COCCNc1nc(Nc2ccccc2Cl)c2sccc2n1	-	38.0	-	0	0
COc1ccc(S(=O)(=O)N(C)C[C@H]2Oc3ccc(NC(=O)c4ccncc4)cc3CC(=O)N([C@H](C)CO)C[C@H]2C)cc1	0	0	-	0	0
Cc1ccc(S(=O)(=O)Nc2ccc3c(c2)CC(=O)N([C@H](C)CO)C[C@H](C)[C@H](CN(C)Cc2ccc(C(=O)Nc4ccccc4N)cc2)O3)cc1	0	-	-	0	229[16.7 µM]
C[C@H](CO)N1C[C@H](C)[C@H](CN(C)C(=O)Nc2ccccc2)Oc2ncc(-c3cccnc3)cc2C1=O	0	0	-	0	0
C#CCOCCOCCOCCNc1nc(N2CCOCC2)nc(N2CCN(C(=O)[C@H](Cc3ccc(O)cc3)n3cc([C@@H](N)CC(C)C)nn3)CC2)n1	0	20	0	0	0
Cc1noc(C)c1NC(=O)Nc1cccc2c1O[C@H](CN(C)Cc1ccc(Oc3ccccc3)cc1)[C@H](C)CN([C@@H](C)CO)C2=O	100	0	-	-	0
OC[C@@H]1[C@H](c2ccc(C3=CCCCC3)cc2)[C@@H]2CN(CCC(F)(F)F)CCCCN12	0	0	-	0	0
CCCNC(=O)C[C@H]1CC[C@H]2[C@@H](COC[C@H](O)CN2C(=O)Nc2ccccc2OC)O1	0	21	-	0	0
CO[C@H]1CN(C)C(=O)c2cc(NC(C)=O)ccc2OC[C@H](C)N(Cc2nccs2)C[C@@H]1C	0	32.1	-	0	0
OC[C@@H]1[C@H](c2ccc(-c3ccccc3F)cc2)[C@H]2CN(Cc3cncnc3)CCCCN12	0	?	-	0	0
COC(=O)N1CCCCC1c1cc(C(=O)Nc2ccccc2Cl)no1 (stereo not given)	0	28	-	0	0
CCCN(C)C[C@H]1OCCCC[C@@H](C)Oc2ccc(NC(=O)NC(C)C)cc2C(=O)N([C@@H](C)CO)C[C@H]1C	0	0	-	-	0
COC1=CC(=O)c2c(ccc3ncnc(N)c23)C1=O	66.1	0	0	-	0
CCCCOCCCNC(=S)Nc1ccc(S(=O)(=O)N2CCOCC2)cc1	0	0	0	0	176
Cc1ccc(S(=O)(=O)N(C)C[C@H]2Oc3ccc(NC(=O)c4ccncc4)cc3C(=O)N([C@@H](C)CO)C[C@@H]2C)cc1	0	?	-	0	0
CCc1nc(OCc2ccccc2)c2sc3nc4c(cc3c2n1)COC(C)(C)C4	0	-	0	0	0
C[C@H]1CN([C@@H](C)CO)C(=O)Cc2cc(NC(=O)Nc3cccc4ccccc34)ccc2O[C@@H]1CN(C)Cc1ccc(C(=O)Nc2ccccc2N)cc1	0	38	-	-	-
Cc1ccc(S(=O)(=O)N(C)C[C@@H]2OCCCC[C@@H](C)Oc3ccc(NS(=O)(=O)c4c(C)noc4C)cc3C(=O)N([C@H](C)CO)C[C@@H]2C)cc1	0	0	-	0	0
COC(=O)[C@]12C[C@H](CC(=O)N3CCC(c4ccccc4)CC3)C(=O)N(Cc3ccccc3)C1=C[C@H](C1CCCC1)O[C@@H]2C	-	45	-	-	-
COC(=O)c1c(C)oc2ccc(N(C(C)=O)S(=O)(=O)c3ccccc3)cc12	-	0	0	0	0
CCNC(=O)Cc1ccc(S(=O)(=O)N2CCOCC2)s1	-	?	0	0	-
CC(C)C#Cc1cnc2c(c1)C(=O)N([C@@H](C)CO)C[C@@H](C)[C@@H](CN(C)C(=O)Nc1ccccc1F)O2	0	0	-	0	0
SMILES	PGC1a acetyl inh	DENV2 CPE	PvdQ acylase	Statin myotox sup	miR-122 sensor
O=C(CC1CC1)N[C@H]1CC[C@@H](CCNS(=O)(=O)c2ccc(Cl)cc2)O[C@@H]1CO	67.0	0	-	0	-
CCCC(=O)NC(=S)Nc1ccc(S(=O)(=O)Nc2ccc(OCC)cc2)cc1	0	-	0	0	181
O=C(Nc1ccc(O)cc1)c1ccc2c(c1)C(=O)N(Cc1cccnc1)C2=O	0	22	0	-	0
C[C@H]1CN([C@@H](C)CO)C(=O)c2cc(C#CCN(C)C)cnc2O[C@@H]1CN(C)C(=O)c1cnccn1	0	0	-	0	0
CCN(CC)c1ccc(/C=N/N2CCN(Cc3ccccc3Cl)CC2)cc1	0	0	0	0	0
O=C(NCC[C@@H]1CC[C@H](NC(=O)C2CCCCC2)[C@H](CO)O1)c1ccc(F)cc1	0	-	-	0	-
O=C(O)c1ccc(CNCc2cc(Cl)ccc2O)cc1	0	0	0	0	0
Cc1ccc(S(=O)(=O)Nc2ccc3c(c2)C(=O)N([C@@H](C)CO)C[C@H](C)[C@H](CN(C)C(=O)NC(C)C)O3)cc1	0	32	-	0	0
C[C@@H]1CN([C@H](C)CO)C(=O)Cc2cc(NC(=O)C3CC3)ccc2O[C@H]1CN(C)C(=O)Nc1ccccc1	0	105	-	0	0
CC(C)CC#Cc1ccc2c(c1)O[C@H](CN(C)C(=O)C1CCC1)[C@H](C)CN([C@@H](C)CO)S2(=O)=O	0	0	-	0	0
C[C@H](CO)N1C[C@H](C)[C@H](CN(C)C(=O)Nc2ccccc2)Oc2ccc(N(C)C)cc2CC1=O	0	45	-	0	0
COc1ccc(/C=N/NS(=O)(=O)c2ccccc2)cc1OC(=O)c1ccc(C)cc1	0	-	0	110	0
CCCCn1nc2cc(C(=O)NCc3ccc(C(F)(F)F)cc3C(F)(F)F)ccc2c1OCC	0	0	0	83	0
Cc1nn(C(=O)c2cccnc2)c(C)c1Sc1ccc(Br)cc1	0	-	0	75	0
CCCNC(=O)C[C@H]1CC[C@@H]2[C@H](COC[C@H](O)CN2C(=O)CC)O1	0	83	-	0	0
Cc1[nH]nc2c1C(c1ccsc1)C(C#N)=C(N)O2 (stereo not given)	0	-	0	141	0
CN1CCN(C(=O)C[C@@H]2C=C[C@H](NC(=O)Nc3ccccc3F)[C@H](CO)O2)CC1	0	-	-	0	-
COc1cc(SC)ccc1C(=O)Nc1ccncc1	-	0	0	-	-
O=C1NCCN/C1=C\C(=O)c1ccc(Cl)cc1	0	?	-	-	0
COC(=O)C1=C(CSCc2ccco2)NC(=O)NC1c1cc(C)ccc1C (stereo not given)	0	-	0	134	0
Cc1ccc(S(=O)(=O)Nc2ccc3c(c2)C(=O)N([C@@H](C)CO)C[C@@H](C)[C@@H](CN(C)CC2CC2)OCCCC[C@@H](C)O3)cc1	0	63!	-	0	0
CC(C)NC(=O)N1[C@H](CO)[C@@H](c2ccccc2)C12CN(C(=O)c1ccccn1)C2	0	0	-	-	-
COc1ccccc1-c1ccc2n(c1=O)C[C@@H]1[C@@H](CO)[C@H](C(=O)N(C)C)N(C(=O)c3cccnc3)[C@H]21	-	0	-	0	-
CC(C)C#Cc1ccc([C@@H]2[C@H](CO)N3CCCCN(CC4CC4)C[C@@H]23)cc1	0	22	-	-	0
O=C(C[C@@H]1C[C@H]2c3cc(NC(=O)NC4CCCC4)ccc3O[C@H]2[C@@H](CO)O1)NCc1cccc(F)c1	0	0	-	0	0
